The values that follow come from the antibiotic and cytotoxicity screens of Wong et al. (2023).

Among all 39,000 compounds or so, about 1,500 (3.8%) were called active. This is one part of a sample in which actives are shown more often than they occur.

The assay relates to HSkMC (human skeletal muscle cells). As to the kind of experiment: cytotoxicity call (relative viability < 0.9). The settings on record: 10 µM.
For `C[C@H](CO)N1C[C@H](C)[C@H](CN(C)Cc2ccc(C(F)(F)F)cc2)Oc2c(NC(=O)Nc3ccc(C(F)(F)F)cc3)cccc2C1=O`, the cytotoxicity call was “inactive”.

As to `C[C@@H]1CN([C@H](C)CO)C(=O)c2cccc(NC(=O)Nc3ccccc3)c2O[C@H]1CN(C)Cc1ccc(C(F)(F)F)cc1`, the cytotoxicity call is “active”.

Consider `CSc1nc(=O)c(C)n[nH]1`, for which the cytotoxicity call is “inactive”.

`C[C@H](CO)N1C[C@H](C)[C@@H](CN(C)CC2CCCCC2)Oc2c(NC(=O)Nc3ccc(C(F)(F)F)cc3)cccc2C1=O`: the cytotoxicity call is “active”.

Take `C[C@@H]1CN([C@H](C)CO)C(=O)c2cccc(NC(=O)Nc3cccc4ccccc34)c2O[C@H]1CN(C)C(=O)Nc1cccc2ccccc12`: the cytotoxicity call is “active”.

Take `Clc1ccc(COC(Cn2ccnc2)c2ccc(Cl)cc2Cl)c(Cl)c1.O=[N+]([O-])O` (centres undefined): the cytotoxicity call is “inactive”.

For `COc1ccc(C#Cc2ccc([C@@H]3[C@@H](CO)N4CCCCN(S(=O)(=O)c5cn(C)cn5)C[C@H]34)cc2)cc1`, the cytotoxicity call was “active”.

As for `O=C(Nc1ccc(F)cc1)N[C@@H]1C[C@@H]2O[C@@H](CO)CC[C@@H]2O[C@@H]1CCc1ccc(-c2ccccc2)cc1`, the cytotoxicity call is “inactive”.

Turning to `C[C@@H]1CN([C@H](C)CO)S(=O)(=O)c2ccc(-c3cccnc3)cc2O[C@H]1CN(C)C(=O)c1cccc(F)c1`, the cytotoxicity call was “inactive”.

Turning to `COc1ccc2c3c([nH]c2c1)[C@H](CO)N(Cc1ccc(cc1)Cl)C[C@]13CCN(CC1)Cc1nccs1`, the cytotoxicity call is “inactive”.

In the case of `O=C(O)CCNC(=O)c1ccccc1` [listing 2 of 2 here], the cytotoxicity call was “inactive”.

In the case of `Cc1ccc(-c2cnc3c(c2)C(=O)N([C@@H](C)CO)C[C@@H](C)[C@H](CN(C)C(=O)Cc2ccncc2)O3)cc1`, the cytotoxicity call is “inactive”.

Regarding `O=C(O)CCNC(=O)c1ccccc1` [listing 1 of 2 here], the cytotoxicity call is “inactive”.

Regarding `C[C@@H]1CN([C@@H](C)CO)S(=O)(=O)c2ccc(C#Cc3ccccc3F)cc2O[C@@H]1CN(C)C(=O)c1ccc2c(c1)OCO2`, the cytotoxicity call was “inactive”.

Consider `C[C@@H]1CN([C@@H](C)CO)S(=O)(=O)c2ccc(C#C[C@@H](C)O)cc2O[C@H]1CN(C)C(=O)c1ccncc1`, for which the cytotoxicity call is “inactive”.

As to `Cn1cnc(S(=O)(=O)N2C[C@@H](O)COC[C@@H]3O[C@H](CC(=O)N4CCN(c5ccccc5)CC4)CC[C@H]32)c1`, the cytotoxicity call is “inactive”.

Take `C[C@@H]1CN([C@@H](C)CO)C(=O)c2cc(NC(=O)Nc3ccc(C(F)(F)F)cc3)ccc2O[C@@H]1CN(C)Cc1ccc(C(F)(F)F)cc1`: the cytotoxicity call was “active”.

As for `C[C@H](CO)N1C[C@H](C)[C@H](CN(C)Cc2ccc(Oc3ccccc3)cc2)Oc2ccc(NS(=O)(=O)c3ccc(Cl)cc3)cc2C1=O`, the cytotoxicity call was “inactive”.

Take `C[C@H](CO)N1C[C@H](C)[C@@H](CN(C)C(=O)C2CCC2)Oc2cc(C#Cc3ccncc3)ccc2S1(=O)=O`: the cytotoxicity call is “inactive”.

For `C[C@@H](NC(=O)C[C@H]1C=C[C@H](NC(=O)CN2CCOCC2)[C@H](CO)O1)c1ccccc1`, the cytotoxicity call is “inactive”.

Take `C[C@@H]1CN([C@@H](C)CO)C(=O)c2cc(NC(=O)Nc3ccc4c(c3)OCO4)ccc2O[C@@H]1CN(C)C(=O)Nc1cccc2ccccc12`: the cytotoxicity call is “active”.

Consider `CC(C)(C)NC(=O)C[n+]1cccc(/C=N/O)c1`, for which the cytotoxicity call was “inactive”.

Regarding `COc1ccc(CN(C)C[C@@H]2Oc3ccc(NC(=O)C4CC4)cc3CC(=O)N([C@@H](C)CO)C[C@@H]2C)cc1`, the cytotoxicity call is “inactive”.

`COc1ccccc1S(=O)(=O)N[C@H]1CC[C@H](CCNC(=O)C2CCOCC2)O[C@H]1CO`: the cytotoxicity call is “inactive”.

On to `COc1ccc(CCN(C)CCCOc2ccc(S(=O)(=O)c3[nH]c4ccccc4c3C(C)C)cc2)cc1OC`, for which the cytotoxicity call is “active”.
